Only a selection was taken, and the strongest signals are over-represented in it overall.
Legend:
Test in all cases: glycan array binding signal (z-score within array); higher = stronger binding
Settings in all cases: glycan notation: IUPAC condensed, linker removed
[1] = biological target: Fuc(a1-2)Gal(b1-3)[Fuc(a1-4)]GlcNAc
Outline: (§1)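 From the Consortium for Functional Glycomics database, 3228 arrays were curated, keeping only those whose protein sequence was available. Binding is given as a within-array Z-score averaged across arrays sharing a protein sequence and across linkers. Negative Z-scores can be read as non-binding.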

[2] = biological target: Fuc(a1-3)[Gal(b1-4)]Glc6S
Outline: as §1

[3] = biological target: Fuc(a1-3)[Gal(b1-4)]GlcNAc(b1-4)Gal(b1-4)[Fuc(a1-3)]GlcNAc
Outline: as §1

[4] = biological target: Fuc(a1-3)[Gal3S(b1-4)]Glc6S
Outline: as §1

[5] = biological target: Fuc(a1-3)[Gal3S(b1-4)]GlcNAc6S
Outline: as §1

Gal(a1-6)Glc = biological target: Gal(a1-6)Glc
Outline: as §1

Gal(b1-3)Gal = biological target: Gal(b1-3)Gal
Outline: as §1

Gal(b1-4)Glc6S = biological target: Gal(b1-4)Glc6S
Outline: as §1

[6] = biological target: Gal(b1-4)GlcNAc(b1-3)Gal(b1-4)[Fuc(a1-3)]GlcNAc(b1-3)Gal(b1-4)[Fuc(a1-3)]GlcNAc
Outline: as §1

[7] = biological target: Gal(b1-4)GlcNAc(b1-6)Gal(b1-4)GlcNAc
Outline: as §1

Gal3S(b1-3)GlcNAc = biological target: Gal3S(b1-3)GlcNAc
Outline: as §1

[8] = biological target: Gal3S(b1-3)[Fuc(a1-4)]GlcNAc
Outline: as §1

Gal3S6S(b1-4)GlcNAc6S = biological target: Gal3S6S(b1-4)GlcNAc6S
Outline: as §1

Gal6S(b1-4)GlcNAc = biological target: Gal6S(b1-4)GlcNAc
Outline: as §1

[9] = biological target: GlcNAc(b1-4)Gal(b1-4)GlcNAc
Outline: as §1

[10] = biological target: Man(a1-2)Man(a1-3)[Man(a1-6)]Man(a1-6)[Man(a1-2)Man(a1-3)]Man(b1-4)GlcNAc(b1-4)GlcNAc
Outline: as §1

[11] = biological target: Man(a1-3)[Man(a1-6)]Man(a1-6)[Man(a1-3)]Man
Outline: as §1

[12] = biological target: Man(a1-3)[Man(a1-6)]Man(b1-4)GlcNAc(b1-4)GlcNAc
Outline: as §1

[13] = biological target: Neu5Ac(a2-3)Gal(b1-3)GalNAc
Outline: as §1

[14] = biological target: Neu5Ac(a2-3)Gal(b1-3)GalNAc(b1-3)Gal(b1-4)GlcNAc
Outline: as §1

[15] = biological target: Neu5Ac(a2-3)Gal(b1-3)GlcNAc
Outline: as §1

[16] = biological target: Neu5Ac(a2-3)Gal(b1-3)[Neu5Ac(a2-3)Gal(b1-4)]GlcNAc
Outline: as §1

[17] = biological target: Neu5Ac(a2-3)Gal(b1-4)GlcNAc(b1-3)Gal(b1-4)GlcNAc
Outline: as §1

[18] = biological target: Neu5Ac(a2-3)Gal(b1-4)[Fuc(a1-3)]GlcNAc6S
Outline: as §1

[19] = biological target: Neu5Ac(a2-3)Gal6S(b1-4)[Fuc(a1-3)]GlcNAc
Outline: as §1

[20] = biological target: Neu5Ac(a2-3)[GalNAc(b1-4)]Gal(b1-4)Glc
Outline: as §1

[21] = biological target: Neu5Ac(a2-8)Neu5Ac(a2-8)Neu5Ac(a2-3)[GalNAc(b1-4)]Gal(b1-4)Glc
Outline: as §1

[22] = biological target: Neu5Ac9Ac(a2-6)Gal(b1-4)GlcNAc
Outline: as §1

[23] = biological target: Fuc(a1-2)[Gal(a1-3)]Gal(b1-4)[Fuc(a1-3)]GlcNAc
Outline: as §1

[24] = biological target: Fuc(a1-3)[Gal(b1-4)]GlcNAc(b1-3)Gal(b1-3)[Fuc(a1-4)]GlcNAc
Outline: as §1

Fuc(a1-4)GlcNAc = biological target: Fuc(a1-4)GlcNAc
Outline: as §1

[25] = biological target: Gal(a1-3)[Gal(a1-4)]Gal(b1-4)GlcNAc
Outline: as §1

Gal(a1-4)GlcNAc = biological target: Gal(a1-4)GlcNAc
Outline: as §1

Gal(b1-2)Gal = biological target: Gal(b1-2)Gal
Outline: as §1

[26] = biological target: Gal(b1-4)GlcNAc(b1-6)[Gal(b1-3)]GalNAc
Outline: as §1

[27] = biological target: Man(a1-2)Man(a1-6)[Man(a1-3)]Man(a1-6)[Man(a1-2)Man(a1-2)Man(a1-3)]Man
Outline: as §1

Man(a1-3)[Man(a1-6)]Man = biological target: Man(a1-3)[Man(a1-6)]Man
Outline: as §1

[28] = biological target: Man(a1-3)[Man(a1-6)]Man(a1-6)[Man(a1-2)Man(a1-3)]Man(b1-4)GlcNAc(b1-4)GlcNAc
Outline: as §1

[29] = biological target: Man(a1-3)[Man(a1-6)]Man(a1-6)[Man(a1-3)]Man(b1-4)GlcNAc(b1-4)GlcNAc
Outline: as §1

[30] = biological target: Neu5Ac(a2-3)Gal(b1-3)GalNAc6S
Outline: as §1

[31] = biological target: Neu5Ac(a2-3)Gal6S(b1-4)GlcNAc
Outline: as §1

[32] = biological target: Neu5Ac(a2-3)[GalNAc(b1-4)]Gal(b1-4)GlcNAc
Outline: as §1

[33] = biological target: Neu5Ac(a2-6)Gal(b1-4)GlcNAc
Outline: as §1

[34] = biological target: Neu5Ac(a2-6)Gal(b1-4)GlcNAc(b1-2)Man(a1-6)[Gal(b1-4)GlcNAc(b1-2)Man(a1-3)]Man(b1-4)GlcNAc(b1-4)GlcNAc
Outline: as §1

[35] = biological target: Neu5Ac(a2-8)Neu5Ac(a2-8)Neu5Ac(a2-8)Neu5Ac(a2-3)[GalNAc(b1-4)]Gal(b1-4)Glc
Outline: as §1

[36] = biological target: Neu5Gc(a2-3)Gal(b1-4)GlcNAc
Outline: as §1

[37] = biological target: Neu5Gc(a2-6)Gal(b1-4)GlcNAc
Outline: as §1

B1: L-Selectin (Homo sapiens), P14151 (protein)
chain: MIFPWKCQSTQRDLWNIFKLWGWTMLCCDFLAHHGTDCWTYHYSEKPMNWQRARRFCRDNYTDLVAIQNKAEIEYLEKTLPFSRSYYWIGIRKIGGIWTWVGTNKSLTEEAENWGDGEPNNKKNKEDCVEIYIKRNKDAGKWNDDACHKLKAALCYTASCQPWSCSGHGECVEIINNYTCNCDVGYYGPQCQFVIQCEPLEAPELGTMDCTHPLGNFSFSSQCAFSCSEGTNLTGIEETTCGPFGNWSSPEPTCQVIQCEPLSAPDLGIMNCSHPLASFSFTSACTFICSEGTELIGKKKTICESSGIWSNPSPICQKLDKSFSMIKEGDYNPLFIPVAVMVTAFSGLAFIIWLARRLKKGKKSKRSMNDPY
glycan array binding signal (z-score) [1]: -0.36 | glycan array binding signal (z-score) [2]: 0.137 | glycan array binding signal (z-score) [3]: -0.145 | glycan array binding signal (z-score) [4]: 6.9 | glycan array binding signal (z-score) [5]: 8.15 | glycan array binding signal (z-score) (Gal(a1-6)Glc): 0.48 | glycan array binding signal (z-score) (Gal(b1-3)Gal): -0.315 | glycan array binding signal (z-score) (Gal(b1-4)Glc6S): 0.942 | glycan array binding signal (z-score) [6]: -0.38 | glycan array binding signal (z-score) [7]: -0.336 | glycan array binding signal (z-score) (Gal3S(b1-3)GlcNAc): -0.333 | glycan array binding signal (z-score) [8]: 3.08 | glycan array binding signal (z-score) (Gal3S6S(b1-4)GlcNAc6S): 4.59 | glycan array binding signal (z-score) (Gal6S(b1-4)GlcNAc): -0.078 | glycan array binding signal (z-score) [9]: 0.119 | glycan array binding signal (z-score) [10]: -0.024 | glycan array binding signal (z-score) [11]: -0.198 | glycan array binding signal (z-score) [12]: -0.246 | glycan array binding signal (z-score) [13]: 0.005 | glycan array binding signal (z-score) [14]: -0.116 | glycan array binding signal (z-score) [15]: -0.147 | glycan array binding signal (z-score) [16]: -0.044 | glycan array binding signal (z-score) [17]: -0.338 | glycan array binding signal (z-score) [18]: 9.18 | glycan array binding signal (z-score) [19]: -0.028 | glycan array binding signal (z-score) [20]: -0.363 | glycan array binding signal (z-score) [21]: -0.314 | glycan array binding signal (z-score) [22]: 0.073

B2: HFR-1 (Triticum aestivum) (protein)
chain: MSPQSFTLETTTTTPAAKGSDPSYFQSAPACHEMIQHKELLLHLYAYQNVQKTPDANQAVIVESKRPECFGILAANDWTVYDGPAHNANLVAHAQGLHLGASMAKENWFICFNMVFVNQRFTGSSFKVMGDFQGTAHNGEWAIVGGTGEFAYAQGVIAFKKTQQSERNARMELHVRAMCLSFLRPLLSLGDGSAVAKIGPWGKMSGELLDIPSTPQRLERITIRHGVVIDSLAFSFIDKAGEPYNVGPWGGRRGDNKDTIELAPSEIVTEVSGTVGIFAEDNVEYNAIASLTITTNHRPYGPFGETQSTPFSVPVQDNNNIVGFFACAGKYVEALGVYVRSPVST
glycan array binding signal (z-score) [1]: -0.201 | glycan array binding signal (z-score) [23]: -0.225 | glycan array binding signal (z-score) [24]: -0.224 | glycan array binding signal (z-score) [3]: -0.165 | glycan array binding signal (z-score) (Fuc(a1-4)GlcNAc): -0.057 | glycan array binding signal (z-score) [25]: -0.199 | glycan array binding signal (z-score) (Gal(a1-4)GlcNAc): -0.22 | glycan array binding signal (z-score) (Gal(b1-2)Gal): 0.042 | glycan array binding signal (z-score) [26]: -0.206 | glycan array binding signal (z-score) [27]: -0.214 | glycan array binding signal (z-score) (Man(a1-3)[Man(a1-6)]Man): 4.93 | glycan array binding signal (z-score) [28]: 6.43 | glycan array binding signal (z-score) [11]: 7.26 | glycan array binding signal (z-score) [29]: 7.87 | glycan array binding signal (z-score) [12]: 5.48 | glycan array binding signal (z-score) [30]: -0.218 | glycan array binding signal (z-score) [31]: -0.213 | glycan array binding signal (z-score) [20]: -0.024 | glycan array binding signal (z-score) [32]: -0.165 | glycan array binding signal (z-score) [33]: -0.223 | glycan array binding signal (z-score) [34]: -0.222 | glycan array binding signal (z-score) [35]: 0.01 | glycan array binding signal (z-score) [36]: -0.221

B3: SCA (Schizophyllum commune) (protein)
chain: MGIDQGVYLITNAGSGTAATLKDGYVKGWERIKGKEQLNQLWFVKSVKTSASDPGYAAFNLATNKVLDLEKGLADRGTPILGWDYHEGDNQHWVIKKQADGKYYKIQSVKTQTFVDLNNGGKDNGTKIQGWVGSWDETNSHQRWVFNQFSATGSRIKSILDTHPKIHGKVIVEWPDRIYFTPDQYIFEAIWAKTGLADIKPRDPLFQSEAYEKVFKGWVVSRAQEIIKVDGFDILVGSLSLVEKSTQKIKVLDVSVRTSDDKSPDLSQIVFFDPESGRTLVDIPEGYEVNSVII
glycan array binding signal (z-score) [36]: -0.161 | glycan array binding signal (z-score) [37]: -0.162
